PAFAH2 FP inh: PAFAH2 enzyme inhibitors, primary screen, biochemical, fluorescence polarization, human; AID 492956, 2010; actives 0.99% (n = 340,000); Platelet-activating factor acetylhydrolase 2, cytoplasmic (Homo sapiens), Q99487; inhibition, % at 3.39 µM; recombinant PAFAH2, FP-rhodamine activity probe;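 active = inhibition above the mean over all tested compounds plus 3 SD, cut at about 30% in these data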;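 note: inhibitors block probe labeling of enzyme so polarization drops; 0% = enzyme with DMSO and 100% = wells lacking PAFAH2 protein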
TCR CD3 inh: inhibitors of human TCR-CD3 interaction, primary screen, biochemical, fluorescence, TAMRA-labeled TCR probe; inhibition, % at 9.4 µM; actives 0.37% (n = 360,000); in the data active = inhibition above about 19%;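 note: recombinant mutant TCR 2C K166C tagged with TAMRA read by polarization; 0% = receptor in buffer alone and 100% = receptor with positive control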
pPAFAH inh: pPAFAH enzyme inhibitors, primary screen, biochemical, fluorescence polarization, human; AID 463082, 2010; actives 1.5% (n = 330,000); recombinant pPAFAH, FP-rhodamine probe fluorescence polarization; inhibition, % at 3.39 µM;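 active = inhibition above the mean inhibition across the screen plus 3 SD, cut at about 25% in these data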;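 note: inhibitors block binding of the rhodamine activity-based probe so polarization drops; 0% = enzyme with DMSO and 100% = wells lacking pPAFAH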
PAFAH1B2 inh: PAFAH1B2 enzyme inhibitors, primary screen, biochemical, fluorescence polarization, human | Platelet-activating factor acetylhydrolase IB subunit alpha2 (Homo sapiens), P68402 | recombinant PAFAH1B2, FP-rhodamine activity probe | inhibition, % at 3.39 µM | actives 1.2% (n = 340,000) | AID 492953, 2010;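 active = inhibition above the mean of all tested compounds plus 3 SD, cut at about 24% in these data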;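 note: 0% = enzyme with DMSO and 100% = wells lacking PAFAH1B2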
Target sequence (P68402 whole entry, looked up): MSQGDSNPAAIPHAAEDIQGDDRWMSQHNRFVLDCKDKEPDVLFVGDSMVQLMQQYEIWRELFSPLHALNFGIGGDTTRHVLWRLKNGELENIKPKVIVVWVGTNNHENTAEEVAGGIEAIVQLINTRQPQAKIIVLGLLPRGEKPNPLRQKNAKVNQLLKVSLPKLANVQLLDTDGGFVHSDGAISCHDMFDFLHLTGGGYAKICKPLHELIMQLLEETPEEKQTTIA
PAFAH1B3 inh: PAFAH1B3 enzyme inhibitors, primary screen, biochemical, fluorescence polarization, human | Platelet-activating factor acetylhydrolase IB subunit alpha1 (Homo sapiens), Q15102 | actives 0.28% (n = 340,000) | inhibition, % at 3.39 µM | recombinant PAFAH1B3, FP-rhodamine probe;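 active = inhibition above the screen-wide average of all tested compounds plus 3 SD, cut at about 25% in these data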;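 note: 0% = enzyme with DMSO only and 100% = wells lacking PAFAH1B3 protein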
An asterisk follows results filed as active; . = no result shown. Only some compounds are listed: those with a hit (about 2.7% of all), similar ones and a draw of the others.

SMILES	PAFAH2 FP inh	TCR CD3 inh	pPAFAH inh	PAFAH1B2 inh	PAFAH1B3 inh
O=C(CN1C(=O)NC2(CCCCC2)C1=O)Oc1ccc2c(C(F)(F)F)cc(=O)oc2c1	3	-2	3	2	8
Cc1ccc(-c2nc(CSCC(=O)N3CCN(c4ccccn4)CC3)c(C)o2)cc1	3	11	0	25*	3
Oc1ccc(N=C/C=C/c2cccc(Br)c2)cc1-c1nc2ccccc2s1	8	.	37*	4	16
CCN(Cc1ccccc1)c1ccc(/C=N/NS(=O)(=O)c2cccc([N+](=O)[O-])c2)cc1	5	-6	4	45*	-4
Cc1ccc(NC(=O)CCSCCC(=O)Nc2ccc(C)c(C)c2)cc1C	-15	5	5	29*	-8
O=C(O)CCc1c(C(=O)O)[nH]c2ccccc12	-4	1	5	2	5
O=C(O)C1C(C(=O)O)C1(c1ccccc1)c1ccccc1 (stereo not given)	-3	-3	1	0	5
Cc1cccc(S(=O)(=O)Nc2ccc(-c3nc4ccc(C)cc4s3)cc2)c1	-29	0	33*	-3	19
CC(=O)NCCC(=O)Nc1ncc(S(=O)(=O)c2ccc([N+](=O)[O-])cc2)s1	5	-6	-1	26*	7
O=c1[nH]c(S)c(/C=C2\C=Nc3ccccc32)s1	.	-8	25*	.	.
Cc1ccc(C(=O)NCC(=O)OCC(=O)NC(C)c2ccccc2)s1 (stereo not given)	7	7	-6	0	4
COc1ccc(C(=NNc2ccccc2C(=O)O)c2ccc(OC)cc2)cc1	19	-6	33*	6	12
CN(Cc1ccccc1)C(=O)c1ccco1	0	1	-3	2	0
COc1ccc(NC(=O)COC(=O)C2CC3C=CC2C3)cc1 (stereo not given)	13	-10	11	1	3
CC1(OC(=O)c2cnc3ccccc3n2)C(=O)C=C2C=C(C3CC3)OC=C2C1=O (stereo not given)	.	.	50*	.	.
CCOc1cc(CNc2ccc(N3CCCCC3)cc2)cc(Br)c1OCC(=O)NC(C)(C)C	1	3	2	7	8
CC(=O)c1ccc(NC(=O)CSc2nnc3ccc(-c4ccccn4)nn23)cc1	-2	-6	1	2	2
CCOC(=O)C1=C(C)N(C[C@@H]2CC[C@@H](Cc3ccc(-c4ccccc4)cc3)O2)C(=O)NC1C1CC1 (stereo not given in full)	0	-4	21	3	1
O=C(NCc1cccnc1)/C(=C\c1ccc(-c2cccc(Cl)c2)o1)S(=O)(=O)c1ccccc1	4	7	26*	-5	-8
CCOC(=O)C1=C(COC(=O)c2sccc2C)NC(=O)NC1C (stereo not given)	0	0	1	7	12
CC1(C)CC2CC(C)(CN2C(=O)COC(=O)c2ccc(O)cc2O)C1 (stereo not given)	-5	-3	7	25*	3
CC(=O)O/N=C1\C(=O)N(Cc2ccc(C)cc2)c2ccccc21	-14	-3	.	-2	-11
O=C1CC(c2ccc(O)c(O)c2)Oc2cc(O)cc(O)c21 (stereo not given)	14	11	7	1	10
CC(=O)N1CCN(c2ccc(N3CCN(Cc4ccccc4)[C@@H](C)C3)c(C)c2)[C@H](C)C1	.	1	.	.	.
O=c1cc(O)nc(SCc2ccc(Cl)cc2)[nH]1	-2	4	16	56*	11
CCN(CC)S(=O)(=O)c1cccc(NC(=O)COC(=O)c2ccc(Br)o2)c1	4	-2	10	5	-1
COc1ccc(S(=O)(=O)N2CCCc3nc(-c4ccccc4)ccc32)cc1	.	0	.	.	.
Nc1c(Cl)cc(Cl)cc1C(=O)OCC(=O)N1CCCC1	0	0	4	6	-1
Cc1ccc2c(c1)C=CC(C)N2C(=O)c1ccccc1 (stereo not given)	4	10	-2	32*	3
